Measurements: PubChem BioAssay
Active and inactive are the calls of the source. Unless noted, the rule behind the calls is not given here.

How the values were obtained:
[1] = HepG2 liver cancer cell viability effects, profiling panel, resazurin fluorescence, 24 h, PK04 Diversity Set (AID 1172); details: higher = more signal
[2] = basal S. cerevisiae growth modulation, no modifier, primary screen, OD600, strain BY4716, 24 h, basal condition (AID 1173); details: OD600, 24 h, higher = more signal, called active from +8 up or from −8 down
[3] = MM1S myeloma cell viability, profiling panel, resazurin fluorescence, basal, 24 h, PK04 Diversity Set (AID 1174); details: higher = more signal, called active from +8 up or from −8 down;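 note: MM1S multiple myeloma cell line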
[4] = target: Dihydroorotate dehydrogenase (quinone), mitochondrial (Plasmodium falciparum (isolate 3D7)) (UniProt Q08210); test: PfDHODH enzyme inhibitors, primary screen, biochemical, C-terminal His tag, absorbance 600 nm (AID 1175); details: DCIP absorbance 600 nm, higher = more signal, called active from +8 up or from −8 down;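 note: recombinant parasite enzyme with a five histidine tag at its C terminus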
Dihydroorotate dehydrogenase (quinone), mitochondrial (Plasmodium falciparum (isolate 3D7)), sequence (Q08210 whole entry, looked up): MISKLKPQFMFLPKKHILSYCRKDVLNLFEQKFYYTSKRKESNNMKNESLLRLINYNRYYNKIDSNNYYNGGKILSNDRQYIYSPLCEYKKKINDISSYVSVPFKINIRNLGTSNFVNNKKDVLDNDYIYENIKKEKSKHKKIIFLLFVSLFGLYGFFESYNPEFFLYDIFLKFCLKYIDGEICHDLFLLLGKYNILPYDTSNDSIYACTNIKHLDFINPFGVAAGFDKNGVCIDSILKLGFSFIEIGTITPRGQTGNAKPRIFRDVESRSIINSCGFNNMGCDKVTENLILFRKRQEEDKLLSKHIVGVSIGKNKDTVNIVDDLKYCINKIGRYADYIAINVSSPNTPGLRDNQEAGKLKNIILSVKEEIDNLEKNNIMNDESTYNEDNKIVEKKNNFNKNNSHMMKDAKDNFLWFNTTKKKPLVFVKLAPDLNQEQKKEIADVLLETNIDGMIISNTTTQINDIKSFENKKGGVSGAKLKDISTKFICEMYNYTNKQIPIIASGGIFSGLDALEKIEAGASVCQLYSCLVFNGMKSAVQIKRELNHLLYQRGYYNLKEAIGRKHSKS

[5] = P. aeruginosa biofilm formation inhibitors, primary screen, strain PAO1, LB-PBS medium, absorbance 600 nm (AID 1176); details: P. aeruginosa PAO1 growth/biofilm, A600, 12 h; higher = more signal
[6] = S. cerevisiae RM11-1a growth modifiers, primary screen, strain RM11-1a, OD600, basal, 24 h (AID 1177); details: OD600, 24 h, higher = more signal, called active from +8 up or from −8 down;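 note: cultures grown under basal conditions with no added stressor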
[7] = E. coli acrAB mutant growth effects, primary screen, E. coli filamentation inducers, strain DRC39, OD650, 24 h (AID 1178); details: higher = more signal, called active from +8 up or from −8 down;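 note: growth measured as culture turbidity by optical density at 650 nm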
[8] = E. coli acrAB mutant growth effects, primary screen, E. coli filamentation inducers, strain DRC39, OD650, 48 h (AID 1179);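 note: screen aims at cell division blockers that make cells filament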; details: E. coli DRC39 delta-acrAB growth, higher = more signal, called active from +8 up or from −8 down
[9] = RPMI8226 myeloma cell viability, profiling panel, resazurin fluorescence, basal, 24 h, PK04 Diversity Set (AID 1180); details: higher = more signal;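 note: RPMI8826 multiple myeloma cell line at 5000 cells per well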
[10] = target: E3 ubiquitin-protein ligase XIAP (Homo sapiens) (UniProt P98170); test: XIAP binders, primary screen, biophysical, small-molecule microarray, fluorescence 635 nm (AID 1181); details: small-molecule microarray binding, higher = more signal;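 note: score merges 667 nm emission and signal to noise over triplicate slides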
E3 ubiquitin-protein ligase XIAP (Homo sapiens), sequence (P98170 whole entry, looked up): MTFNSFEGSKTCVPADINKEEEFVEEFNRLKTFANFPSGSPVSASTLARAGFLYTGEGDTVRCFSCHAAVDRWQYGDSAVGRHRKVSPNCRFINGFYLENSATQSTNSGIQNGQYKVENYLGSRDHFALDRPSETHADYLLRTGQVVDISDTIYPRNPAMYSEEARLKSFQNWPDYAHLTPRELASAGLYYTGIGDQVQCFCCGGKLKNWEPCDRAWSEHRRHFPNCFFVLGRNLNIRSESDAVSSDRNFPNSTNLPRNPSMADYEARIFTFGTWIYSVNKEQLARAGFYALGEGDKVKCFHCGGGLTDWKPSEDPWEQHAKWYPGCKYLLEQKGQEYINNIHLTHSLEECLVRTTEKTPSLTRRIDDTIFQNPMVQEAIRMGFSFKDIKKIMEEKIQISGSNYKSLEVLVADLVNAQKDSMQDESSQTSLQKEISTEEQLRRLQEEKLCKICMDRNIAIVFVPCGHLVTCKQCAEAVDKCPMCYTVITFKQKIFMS

[11] = system: XIP peptide (Xip251-270) binding; test: small-molecule binders of XIP peptide, primary screen, biochemical, small-molecule microarray, fluorescence 635/667 nm, 0.1 µg/mL protein (AID 1182); details: fluorescent protein binding, 635 nm, higher = more signal, called active from +8 up or from −8 down
[12] = system: XIP peptide (Xip251-270); test: small-molecule binders of XIP peptide, primary screen, biochemical, small-molecule microarray, fluorescence 635/667 nm, 0.5 µg/mL protein (AID 1183); details: small-molecule microarray binding, fluorescence 635 nm; higher = more signal
[13] = Plasmodium falciparum growth inhibition, primary screen, strain 3D7, DAPI fluorescence, 100 nL (AID 1184);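 note: parasites grown inside human red blood cells in medium with human serum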; details: P. falciparum 3D7 growth, 3 d, higher = more signal
[14] = target: Homeobox protein Hox-A13 (Mus musculus) (UniProt Q62424); test: inhibitors of HoxA13-DNA binding, primary screen, biochemical, fluorescence polarization, labeled oligonucleotide (AID 1185); details: 15 min, higher = more signal, called active from +8 up or from −8 down
Homeobox protein Hox-A13 (Mus musculus), sequence (Q62424 whole entry, looked up): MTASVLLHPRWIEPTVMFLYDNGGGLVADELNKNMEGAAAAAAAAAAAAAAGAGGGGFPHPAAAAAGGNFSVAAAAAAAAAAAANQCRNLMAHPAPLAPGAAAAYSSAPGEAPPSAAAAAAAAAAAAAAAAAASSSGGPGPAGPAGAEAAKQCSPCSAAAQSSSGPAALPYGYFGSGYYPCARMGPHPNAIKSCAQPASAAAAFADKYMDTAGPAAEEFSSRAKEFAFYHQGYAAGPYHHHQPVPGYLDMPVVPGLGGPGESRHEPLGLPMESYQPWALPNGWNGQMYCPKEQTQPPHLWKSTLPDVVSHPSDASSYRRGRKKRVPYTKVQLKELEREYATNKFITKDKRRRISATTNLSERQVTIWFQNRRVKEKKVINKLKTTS

[15] = inhibitors of hydroxyurea-induced Chk1 phosphorylation, primary screen, imaging, HeLa, phospho-Chk1 antibody, percent positive cells (AID 1186); details: hydroxyurea-induced phospho-Chk1 immunofluorescence imaging, higher = more signal
[16] = inhibitors of hydroxyurea-induced Chk1 phosphorylation, primary screen, imaging, HeLa, phospho-Chk1 nuclear intensity (AID 1187); details: hydroxyurea-induced phospho-Chk1 immunofluorescence imaging, higher = more signal

Compound | z-score [1] | z-score [2] | z-score [3] | composite z-score [4] | z-score [5] | z-score [6] | z-score [7] | z-score [8] | z-score [9] | composite z-score [10] | composite z-score [11] | composite z-score [12] | z-score [13] | z-score [14] | z-score [15] | z-score [16]
CO[C@H]1O[C@H](CO)[C@@H](OC(=O)Nc2ccc3c(c2)OCO3)[C@H](OC(=O)Nc2ccc3c(c2)OCO3)[C@@H]1OC(=O)Nc1ccc2c(c1)OCO2 | -0.907 | 1.44 (inactive) | -0.309 (inactive) | -0.732 (inactive) | 1.05 (inactive) | 1.81 (inactive) | 1.01 (inactive) | -0.147 (inactive) | -0.472 | 0.374 | 1.12 (inactive) | 0.904 | -2.31 | -4.7 (inactive) | -0.187 (inactive) | -0.119 (inactive)
CCCC=C(CCC)[C@@H](NP(=O)(c1ccccc1)c1ccccc1)c1ccc(-c2ccccc2)cc1 | 0.127 | 2.21 (inactive) | -1.16 (inactive) | 0.23 (inactive) | -0.511 (inactive) | 1.42 (inactive) | -0.492 (inactive) | 0.477 (inactive) | -1.72 | 0.144 | 0.356 (inactive) | 0.42 | 0.0851 | -1.13 (inactive) | 0.175 (inactive) | -0.0233 (inactive)
COc1cc2c(cc1O)C(C1CC1)N(Cc1cccc(OC(F)(F)F)c1)CC2 (centres undefined) | -0.882 | -5.59 (inactive) | -3.32 (inactive) | -3.64 (inactive) | -0.0344 (inactive) | 0.002 (inactive) | 0.213 (inactive) | -0.0239 (inactive) | -2.84 | 0.0674 | 0.676 (inactive) | 0.651 | -1.8 | -5.17 (inactive) | 0.433 (inactive) | 0.678 (inactive)
CC1CC/C=C\[C@H]2OC34C=CCN(c5ccc6ccccc6c5)C(=O)[C@H]3N(CCCO)C(=O)[C@@H]4C2C(=O)O1 (some centres undefined) | -0.829 | 0.723 (inactive) | -0.644 (inactive) | 0.676 (inactive) | -0.829 (inactive) | 0.822 (inactive) | -0.587 (inactive) | -0.723 (inactive) | 0.0719 | 0.275 | -0.103 (inactive) | 0.327 | 0.293 | -5.63 (inactive) | 0.486 (inactive) | 0.104 (inactive)
COc1ccc([Si](C)(C)[C@H]2[C@H](CC(=O)N3Cc4ccccc4C[C@H]3CO)O[C@@]3(C(=O)N(Cc4ccc(N5CCOC5=O)cc4)c4ccccc43)[C@@H]2C)cc1 | -0.418 | -0.895 (inactive) | -3.41 (inactive) | -1.03 (inactive) | 0.732 (inactive) | 0.543 (inactive) | 0.166 (inactive) | -0.207 (inactive) | -2.27 | -0.105 | 1.61 (inactive) | 0.742 | -0.847 | -3.92 (inactive) | -0.719 (inactive) | -0.869 (inactive)
CC1CC/C=C\[C@H]2OC34C=CCN(C(C)(C)C)C(=O)[C@H]3N(CCCCCO)C(=O)[C@@H]4C2C(=O)O1 (some centres undefined) | -0.643 | 0.349 (inactive) | 0.285 (inactive) | 0.797 (inactive) | 0.121 (inactive) | -0.202 (inactive) | 0.338 (inactive) | 0.338 (inactive) | 0.0992 | -0.102 | 0.28 (inactive) | -0.48 | -0.375 | -4.58 (inactive) | 0.139 (inactive) | 0.408 (inactive)
COCCOC(=O)N1C(=O)[C@@]2(c3cc(C#CC4(O)CCCCCC4)ccc31)[C@H](C(=O)Nc1nc3ccccc3s1)[C@H]1C(=O)O[C@H](c3ccccc3)[C@H](c3ccccc3)N1[C@@H]2c1ccc(O)cc1 | -0.0328 | -0.873 (inactive) | -0.858 (inactive) | -1.03 (inactive) | 0.598 (inactive) | 1.24 (inactive) | 0.487 (inactive) | 0.613 (inactive) | -0.945 | -0.0274 | 0.479 (inactive) | 0.817 | 0.219 | -1.09 (inactive) | -0.205 (inactive) | 0.0486 (inactive)
CCCCC(O)C1C=CC2C(=O)N(C)C(=O)C2N1N(c1ccccc1)c1ccccc1 (centres undefined) | -0.682 | 0.512 (inactive) | -1.65 (inactive) | -0.226 (inactive) | 1.26 (inactive) | 0.46 (inactive) | -0.447 (inactive) | -0.251 (inactive) | -1.05 | 0.001 | 0.289 (inactive) | 0.771 | 1.01 | -4.42 (inactive) | -0.0768 (inactive) | -0.691 (inactive)
CC(CO)N1C(=O)[C@@H]2[C@H]3C(=O)OCC=C[C@H]3OC23C=CCN(Cn2nnc4ccccc42)C(=O)[C@@H]13 (some centres undefined) | -0.628 | 0.0199 (inactive) | -0.124 (inactive) | 0.29 (inactive) | -0.0558 (inactive) | -1.27 (inactive) | -0.11 (inactive) | -0.331 (inactive) | -0.35 | -0.334 | -0.0787 (inactive) | -1.27 | 0.212 | -3.47 (inactive) | 0.612 (inactive) | 0.424 (inactive)
Cc1cc(C)c(C(O)C2C=CC3C(=O)N(c4ccccc4)C(=O)C3N2Nc2ccccc2F)c(C)c1 (centres undefined) | 0.485 | 2.01 (inactive) | -0.371 (inactive) | 1.03 (inactive) | 0.971 (inactive) | 1.56 (inactive) | -0.47 (inactive) | -0.439 (inactive) | -0.527 | 0.127 | -0.121 (inactive) | 0.863 | -0.286 | -1.39 (inactive) | 0.153 (inactive) | -0.0495 (inactive)
NCCCCCNC(=O)[C@H]1C[C@H]2C(=O)N3CCC[C@H]3C(=O)N2[C@H]1c1cccc(OCCO)c1 | -1.25 | -0.0559 (inactive) | -0.02 (inactive) | 0.322 (inactive) | -0.252 (inactive) | -0.132 (inactive) | -0.658 (inactive) | -1.33 (inactive) | -0.29 | 0.256 | 1.19 (inactive) | 0.707 | -1.24 | -2.47 (inactive) | -0.0667 (inactive) | 0.53 (inactive)
CC(C)C(CO)N1C(=O)[C@@H]2[C@H]3C(=O)OCC=C[C@H]3OC23C=CCN(c2ccc(Cl)cc2)C(=O)[C@@H]13 (some centres undefined) | -0.0883 | 0.646 (inactive) | 0.679 (inactive) | 1.13 (inactive) | -1.13 (inactive) | 1.48 (inactive) | 0.969 (inactive) | 0.646 (inactive) | 1.08 | -0.21 | 0.331 (inactive) | -0.202 | -0.485 | -3.03 (inactive) | -0.438 (inactive) | -0.468 (inactive)
CC[C@@H]1C=C(C(=O)O)[C@H](c2ccccc2)N1S(=O)(=O)c1ccc(C)cc1 | -0.791 | 0.34 (inactive) | -1.17 (inactive) | -0.95 (inactive) | 0.16 (inactive) | -1.02 (inactive) | -0.666 (inactive) | -0.135 (inactive) | -1.54 | -0.0663 | 0.336 (inactive) | 0.504 | 1.78 | -3.56 (inactive) | 0.504 (inactive) | 0.227 (inactive)
CC(C)[Si]1(C(C)C)OCc2cc(-c3ccc(-c4ccc(Cl)c(Cl)c4)o3)nc(-c3ccccc3)c21 | 0.374 | -0.981 (inactive) | 0.797 (inactive) | 0.107 (inactive) | 0.374 (inactive) | -0.219 (inactive) | -0.28 (inactive) | -0.725 (inactive) | 0.311 | -0.031 | -0.325 (inactive) | 0.716 | 0.138 | -2.02 (inactive) | -0.611 (inactive) | -0.577 (inactive)
O=C(O)[C@@H]1[C@@H]2C(=O)N(c3ccccc3)C(=O)[C@@H]2C[C@@H]1Sc1ccccc1 | -0.303 | 0.308 (inactive) | -0.832 (inactive) | 1.2 (inactive) | 0.546 (inactive) | 1.48 (inactive) | -0.719 (inactive) | -1.3 (inactive) | -1.09 | -0.0907 | -0.213 (inactive) | 0.463 | 0.0183 | -2.65 (inactive) | 0.701 (inactive) | -0.162 (inactive)
O=C(c1ccccc1)N1C(=O)[C@]2(Cc3ccccc31)N=C(c1ccc(OCCCO)cc1)O[C@@H]2c1ccccc1 | -2.28 | 0.964 (inactive) | -5.95 (inactive) | 0.934 (inactive) | 1.82 (inactive) | 2.14 (inactive) | -0.18 (inactive) | -1.01 (inactive) | -5.46 | 0.233 | 0.409 (inactive) | 0.387 | -1.87 | -5.04 (inactive) | 0.546 (inactive) | 0.796 (inactive)
NC(=O)[C@@]1(Cc2ccccc2)COC(c2ccc(OCCCO)cc2)=N1 | -0.101 | 0.539 (inactive) | 0.153 (inactive) | 1.86 (inactive) | -0.0304 (inactive) | 1.58 (inactive) | 2.1 (inactive) | 0.595 (inactive) | -0.0366 | -0.0559 | 0.198 (inactive) | -0.959 | 0.0597 | -2.25 (inactive) | 0.279 (inactive) | 0.382 (inactive)
C=CCC(OC(C)=O)[C@@H]1[C@@H](N(Cc2cc3ccccc3o2)C(=O)Cc2ccc(F)cc2)c2cc(OCCCO)ccc2N1C(=O)Cc1ccc2ccccc2c1 (some centres undefined) | 0.278 | -0.0417 (inactive) | 0.72 (inactive) | -13.4 (active) | 0.526 (inactive) | -0.146 (inactive) | -1 (inactive) | -0.861 (inactive) | 0.189 | 0.109 | -0.0865 (inactive) | -0.507 | 0.694 | -1.9 (inactive) | 0.725 (inactive) | 0.113 (inactive)
COC(=O)c1c(CC[C@@H](CO)NC(=O)N[C@@H](C)Cn2cc(-c3ccccn3)nn2)oc(C(C)=O)c1C(=O)OC | -0.962 | -0.369 (inactive) | 0.0168 (inactive) | -2.74 (inactive) | -0.109 (inactive) | -0.37 (inactive) | -0.207 (inactive) | -0.605 (inactive) | -0.921 | 0.0808 | 1.29 (inactive) | 0.881 | -1.89 | 0.452 (inactive) | -0.207 (inactive) | 0.363 (inactive)
